Laboratory results taken from PubChem BioAssay AID2629 (Broad Institute, 2010).
In all, about 320,000 compounds went through this assay and about 1,900 (0.59%) were called active. The sample holds actives, similar compounds and a random draw of the others, so the mix is not that of the screen. Rule as the data show it: active = inhibition mostly above about 10% (no sharp cut-off); inactive = mostly below about 6.7%.

What follows are compounds tested against Protein LANA1 (Human herpesvirus 8 type P (isolate GK18)) (UniProt Q9QR71) (assay: blockers of LANA interaction with H2A/H2B – biochemical, FP readout, HTS, primary screen (AID 2629)). Conditions: cell-free LANA-H2A/H2B peptide, fluorescence polarization, active compounds read high, concentration not given here.
Chain of Protein LANA1 (Human herpesvirus 8 type P (isolate GK18)) (Q9QR71 whole entry, looked up): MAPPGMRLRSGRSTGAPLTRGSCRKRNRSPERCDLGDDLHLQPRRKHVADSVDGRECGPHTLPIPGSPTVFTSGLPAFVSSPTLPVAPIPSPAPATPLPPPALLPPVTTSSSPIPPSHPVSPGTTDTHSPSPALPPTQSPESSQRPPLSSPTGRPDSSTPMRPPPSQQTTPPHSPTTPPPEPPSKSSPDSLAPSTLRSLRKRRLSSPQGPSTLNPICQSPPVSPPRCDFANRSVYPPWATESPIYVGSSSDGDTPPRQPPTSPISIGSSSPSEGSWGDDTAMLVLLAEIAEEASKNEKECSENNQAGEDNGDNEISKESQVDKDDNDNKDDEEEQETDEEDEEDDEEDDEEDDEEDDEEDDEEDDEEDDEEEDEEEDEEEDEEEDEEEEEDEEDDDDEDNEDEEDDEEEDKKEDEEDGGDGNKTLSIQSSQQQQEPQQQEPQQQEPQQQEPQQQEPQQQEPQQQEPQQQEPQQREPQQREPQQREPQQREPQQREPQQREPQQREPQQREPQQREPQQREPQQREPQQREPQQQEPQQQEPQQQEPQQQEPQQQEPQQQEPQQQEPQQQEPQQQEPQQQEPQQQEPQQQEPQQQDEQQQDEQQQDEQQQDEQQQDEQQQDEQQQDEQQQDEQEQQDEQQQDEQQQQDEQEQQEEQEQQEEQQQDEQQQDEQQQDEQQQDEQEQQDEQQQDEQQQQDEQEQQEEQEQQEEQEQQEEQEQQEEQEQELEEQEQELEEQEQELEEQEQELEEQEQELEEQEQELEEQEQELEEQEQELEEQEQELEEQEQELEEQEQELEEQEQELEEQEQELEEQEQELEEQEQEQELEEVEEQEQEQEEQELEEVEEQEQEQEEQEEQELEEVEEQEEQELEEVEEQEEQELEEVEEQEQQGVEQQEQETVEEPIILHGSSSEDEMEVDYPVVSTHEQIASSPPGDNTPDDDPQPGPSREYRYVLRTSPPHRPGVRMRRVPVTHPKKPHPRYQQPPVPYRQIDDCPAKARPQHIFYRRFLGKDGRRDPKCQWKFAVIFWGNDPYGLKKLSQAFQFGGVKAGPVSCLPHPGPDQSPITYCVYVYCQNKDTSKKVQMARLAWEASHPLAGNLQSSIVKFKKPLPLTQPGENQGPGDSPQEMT

inhibition, inactive:
O=C(COc1nc2ccccc2nc1N1CCOCC1)NCC(F)(F)F 0.0185%
CCCCN(C(=O)c1ccc(S(=O)(=O)N2CCOCC2)cc1)C1CCS(=O)(=O)C1 (stereo not drawn) 3.61%
COc1cc(C(=O)OC(C)C(=O)NCC2CCCCC2)cc(NC(=O)c2ccco2)c1OC (stereo not drawn) 1.94%
CCn1cc(C(=O)NCCCN2CCCCCC2)c(=O)c2cc(S(=O)(=O)N3CCc4ccccc4C3)ccc21 1.1%
COc1ccc(S(=O)(=O)N2CCOCC2)cc1NC(=O)CSc1nnc(NC2CC2)s1 -4.5%
COc1cc(NC(=O)c2ccccc2)c(OC)cc1NC(=O)Cc1ccccc1 -1.39%
COc1ccc(Cl)cc1N(CC(=O)N/N=C/c1ccc(OCC(N)=O)cc1)S(C)(=O)=O 0.205%
O=C(Nc1ccc(Br)cc1)C1CCC(=O)N1Cc1ccccc1Cl (stereo not drawn) 1.59%
O=C(NCCCN1CCOCC1)c1ccc2c(c1)N(Cc1cccc(F)c1)C(=O)c1ccccc1S2 -7.56%
Cc1ccc(S(=O)(=O)NC[C@H]2O[C@@H](n3cnc4c(N)ncnc43)[C@H](O)[C@@H]2O)s1 -71.8%
O=C(/C=C/c1ccc([N+](=O)[O-])cc1)NCCSCc1ccco1 5.42%
CN(CC(=O)Nc1ccc(F)c(F)c1F)C(=O)Cn1cnc2c1c(=O)n(C)c(=O)n2C 1.35%
COc1cccc(NC(=O)C/C(C)=N/NC(=O)C2CCCCC2)c1 3.19%
COc1ccc(N2CCN(Cc3ccc(Br)s3)CC2)cc1 0.937%
Cc1ccc(NC(=O)COc2coc(CN3CCc4ccccc4C3)cc2=O)cc1Cl -6.2%
CC1(C)N=C(c2ccccn2)C(C)(C)N1O 3.45%
Cc1cccn2c(=O)c(/C=C(\C#N)C(N)=O)c(N3CCCCCC3)nc12 6.27%
O=C(O)CC(CC(=O)N1CCOCC1)c1ccccc1 (stereo not drawn) 4.19%
CC1CCCN(S(=O)(=O)c2ccc(-c3ccc(=O)[nH]n3)o2)C1 (stereo not drawn) 5.98%
CCCn1nc(Oc2nc(NC(C)C)nc(N(C)C)n2)ccc1=O -2.39%
CCc1nnc(NC(=O)[C@@H](NC(=O)c2cccc(C)c2)C(C)C)s1 1.78%
COc1ccc(C(=O)Nc2c(N)nc(SCC(=O)Nc3ccc(C(C)=O)cc3)[nH]c2=O)cc1 2.95%
Nc1ncc(CN2CCCC(C(=O)Nc3ccc(-c4ccco4)cc3)C2)cn1 (stereo not drawn) 3.49%
COc1ccc([C@H]2[C@H](C(C)=O)N3N=Cc4ccccc4C3C23C(=O)OC(C)(C)OC3=O)cc1 (stereo partly drawn) 0.0257%
COc1cc(NC(=O)c2ccccc2NS(=O)(=O)c2ccc(Cl)s2)cc(OC)c1 -1.77%
CCN(C(=O)CSc1cccc[n+]1[O-])c1ccccc1 -3%
CC(C)CC(=O)Nc1cc(C(F)(F)F)ccc1N1CCOCC1 3.7%
CCOC(=O)N1CCN(CCC(=O)Nc2cc(OC)ccc2OC)CC1 -0.496%
CC1(C)CC(=O)C(C2c3ccccc3S(=O)(=O)c3ccccc32)C(=O)C1 -4.3%
CC(C)COC(=O)n1c(=O)oc2ccc(S(=O)(=O)N3CCCCC3)cc21 2.24%
CC(O)c1ccc(OCCN(C)c2ccccn2)cc1 (stereo not drawn) 0.184%
Cc1ccc(N(C(=O)Cc2cccs2)C2C=CS(=O)(=O)C2)cc1Cl (stereo not drawn) 0.0691%
Cc1ccccc1-n1nc(C)c2cc(C(=O)NC3CC3)sc21 0.464%
COc1ccc(OCCn2ccnc2C)cc1 -0.22%
COc1ccc(S(=O)(=O)Nc2cccc3c2O[C@H](CN(C)S(=O)(=O)c2ccc(OC)cc2)[C@@H](C)CN([C@H](C)CO)C3=O)cc1 -1.79%
CCOC(=O)c1[nH]c2ccc(OC)cc2c1NC(=O)N1CCOCC1 -1.57%
CN(Cc1ccc(CNC[C@H]2O[C@@H](n3cnc4c(N)ncnc43)[C@H](O)[C@@H]2O)o1)S(C)(=O)=O 1.32%
NC(=O)COC(=O)c1sc2cc(F)ccc2c1Cl 0.759%
CC(C)(C)OC(=O)C[C@H]1C/C=C\C[C@@H](CC(=O)N[C@H](CO)Cc2ccccc2)C(=O)NC[C@@H](c2ccccc2)OC1=O -0.906%
COc1ccc(CNc2nc3c(c(=O)[nH]c(=O)n3C)n2Cc2ccccc2)cc1 1.42%
Cc1ccc2cccc(OCCCOc3ccccc3CO)c2n1 -1.05%
Cc1cccc(C2c3[nH]c4ccccc4c3CCN2C(=O)c2cc(-c3cccn3C)n[nH]2)n1 (stereo not drawn) 1.43%
CCN(CC)CCCNC(=S)N(CCO)Cc1cc2cc3c(cc2[nH]c1=O)OCO3 -0.647%
Cc1ccc2c(c1)C(c1ccccc1)N(C(=O)c1ccc(F)cc1)CC(=O)N2 (stereo not drawn) -6.68%
CC(C)C[C@H]1CN=C(Nc2ccccc2)N1CC1CCCCC1 -0.894%
COC(=O)CSc1nc2ccccc2c(=O)n1Cc1ccccc1 2.39%
Cc1c(C(=O)NCCN(C)C)oc2ccc(S(=O)(=O)N3CCCC3)cc12 0.441%
Cc1nnc(-c2ccc(Oc3ccc(C)c(C)c3)c([N+](=O)[O-])c2)o1 0.884%
CCOc1ccc(C2=CC(c3ccccc3)n3ncnc3N2)cc1 (stereo not drawn) -0.926%
Cc1cccc(NS(=O)(=O)c2ccc(C)c(C(N)=O)c2)c1 2.17%
CCOc1ncccc1C(=O)OCC(=O)NC1CC1 -3.51%
Oc1ccccc1CNc1ncc(Br)cc1Br -2.38%
CN(CC(=O)Nc1cccc(F)c1)C(=O)C1CC(=O)N(CCc2ccccc2)C1 (stereo not drawn) -5.92%
Cn1c(CCc2ccccc2)nnc1SCC(N)=O -7.18%
CC(C)(C)C1CCC(OC(=O)CCC(=O)Nc2ccccc2)CC1 (stereo not drawn) -3.13%
Cc1cc(C)c(C)c(S(=O)(=O)Nc2cccnc2)c1C -0.825%
COc1ccc(CNC(=O)C2CCC(CNc3c(N4CCOCC4)c(=O)c3=O)CC2)cc1 (stereo not drawn) -0.686%
O=C(/C=C/Nc1ccc(S(=O)(=O)Nc2cnc3ccccc3n2)cc1)c1cccnc1 5.47%
O=C(Nc1cccnc1)c1ccc(Cl)c([N+](=O)[O-])c1 -2.67%
O=C(CN1C(=O)NC2(CCCC2)C1=O)Nc1cc(C(F)(F)F)ccc1N1CCOCC1 -2.08%
CCn1c(SCC(=O)NNC(=O)c2ccc(OC)cc2)nnc1C(C)C -0.104%
COc1cc(N/C=C2\CC(=O)NC(C)=C2C#N)cc(OC)c1OC 1.67%
COc1ccc(/C=C(/NC(=O)c2ccco2)C(=O)Nc2ccc(C(C)=O)cc2)cc1 3.73%
O=C(c1ccc2c(c1)OCO2)N1CCOCC1 -0.497%
Cc1nnc(SCc2ccc(C(=O)c3ccc(Cl)cc3)o2)n1-c1ccccc1 -1.68%
COc1ccc(C(=O)NC(C)c2nccs2)cc1OC1CCN(C(C)C)CC1 (stereo not drawn) 4.31%
CCC1=Nc2cc(C(=O)NCCCN3CCOCC3)ccc2Sc2ccc(Br)cc21 3.58%
Cc1ccc(S(=O)(=O)N(CC(O)CN2CCCCC2)c2cccc([N+](=O)[O-])c2)cc1 (stereo not drawn) 7.02%
CCOCCCn1c(SCC(=O)Nc2cc(OC)ccc2OC)nc2ccccc2c1=O 3.49%
CC(C)(C)OC(=O)C[C@@H]1C/C=C\C[C@@H](CC(=O)N[C@H](CO)Cc2ccccc2)C(=O)NCCOC1=O -192%
COC(=O)c1cnc(Nc2cc(C)ccc2OC)c2ccccc12 -2.27%
Brc1ccc(-c2n(-c3ccccn3)c3ccccc3[n+]2-c2ccccn2)cc1 5.04%
CCc1ccc2nc3sc(C(=O)Nc4nnc(CC)s4)c(N)c3cc2c1 -1.19%
CC(C)(C)c1ccc(C(=O)NCc2nnc(SCC(=O)N3CCCc4ccccc43)n2-c2ccccc2)cc1 2.13%
Cc1cc(C)n(CCNC(=O)CC2C(=O)NCCN2Cc2ccc(C)o2)n1 (stereo not drawn) 4.74%

inhibition, active:
O=C(CN1CCN(c2cccc(Cl)c2)CC1)Nc1ccc(S(=O)(=O)N2CCOCC2)cc1 145%
O=C(NCCCN1CCCCC1)C1CC(=O)N(CCc2ccccc2)C1 (stereo not drawn) 15%
CC1Cc2cc(/C(O)=C3\C(=O)C(=O)N(Cc4cccnc4)C3c3ccccc3F)ccc2O1 (stereo not drawn) 12.2%
Oc1ccccc1N1CCN(C(=S)NCc2ccccc2)CC1 18.4%
CCN(CCCCOC(=O)c1ccc(OC)c(OC)c1)C(C)Cc1ccc(OC)cc1 (stereo not drawn) 8.66%
O=C1C=CC(=O)N1c1ccc(N2CCCCC2)cc1 6.75%
O=C(Cn1nnc2ccccc2c1=O)Nc1cc(C(F)(F)F)ccc1N1CCOCC1 15.8%
C/C(CC(=O)Nc1cccc(F)c1)=N\NC(=O)C(=O)NC1CCCCC1 15.3%
Oc1ccc2ccc3cccc[n+]3c2c1 94.4%
Cc1onc(-c2ccccc2Cl)c1C(=O)N(Cc1ccc(N(C)C)cc1)C(C)C 12.7%
CSc1nnc(-c2ccc(C(F)(F)F)cn2)o1 12.3%
COc1ccccc1CNC(=O)C1CCCN(S(=O)(=O)c2cccc3cccnc23)C1 (stereo not drawn) 138%
CCCCCCCCCCOC(=O)Cn1c(COc2ccc(C)cc2)[n+](C)c2ccccc21 15.8%
COC(=O)c1ccc(SCc2ccccc2)nc1 60.3%
Cc1ccc(NC(=O)/C(=C\c2ccccc2)NC(=O)c2ccco2)cc1 15.5%
CC(C)(C)n1c(=O)[nH]c2c(c1=O)CCC2 23.6%
Cc1cc(Nc2ccccc2)nc(N)n1 85.1%
CC(C)Cn1c(N)c(C(=O)COC(=O)C2CCCN2C(=O)c2cccs2)c(=O)n(C)c1=O (stereo not drawn) 18.2%
